From PubChem BioAssay (EPA / NIEHS)
Inconclusive results are not listed. Where a structure was tested more than once in an assay, its records may differ in their call. The source made the active and inactive calls. How the source made its calls, unless noted: active means hit-call score of the fitted dose curve at least 0.9, where 1 is the maximum; inconclusive means response in the unintended direction; inactive means score below 0.9.

How the values were obtained:
[1] = target: Glucocorticoid receptor (Homo sapiens) (UniProt P04150); assay: ATG_GR_TRANS: Attagene TRANS-FACTORIAL HepG2 Assay for human Glucocorticoid Receptor (GR) (AID 2282978); conditions: HepG2 Attagene TRANS GR reporter, mRNA transcription;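 further: activators score as hits since higher reporter transcript over DMSO is fitted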
Chain of Glucocorticoid receptor (Homo sapiens) (P04150 whole entry, looked up, the tested form may be a part): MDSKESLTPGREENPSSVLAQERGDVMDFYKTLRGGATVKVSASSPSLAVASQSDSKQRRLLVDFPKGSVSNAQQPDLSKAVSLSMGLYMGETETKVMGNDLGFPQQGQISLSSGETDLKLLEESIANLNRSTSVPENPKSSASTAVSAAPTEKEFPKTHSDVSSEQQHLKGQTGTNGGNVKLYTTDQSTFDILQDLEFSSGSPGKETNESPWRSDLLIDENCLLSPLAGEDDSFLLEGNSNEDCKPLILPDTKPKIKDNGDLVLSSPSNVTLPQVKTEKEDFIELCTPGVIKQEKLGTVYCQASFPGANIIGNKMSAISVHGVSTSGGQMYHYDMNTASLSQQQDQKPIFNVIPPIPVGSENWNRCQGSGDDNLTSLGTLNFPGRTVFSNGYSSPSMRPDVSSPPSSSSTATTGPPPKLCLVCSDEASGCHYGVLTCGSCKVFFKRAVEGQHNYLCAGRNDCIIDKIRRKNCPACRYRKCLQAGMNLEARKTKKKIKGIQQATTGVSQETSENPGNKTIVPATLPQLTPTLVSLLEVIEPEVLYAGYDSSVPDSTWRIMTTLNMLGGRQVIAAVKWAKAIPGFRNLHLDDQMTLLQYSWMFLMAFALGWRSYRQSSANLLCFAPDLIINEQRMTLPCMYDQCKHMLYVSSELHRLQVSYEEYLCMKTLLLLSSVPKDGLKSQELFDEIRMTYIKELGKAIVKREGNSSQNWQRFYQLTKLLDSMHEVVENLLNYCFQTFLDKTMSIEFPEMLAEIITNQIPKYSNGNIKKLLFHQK
Method in brief: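 HepG2 cells transiently transfected with GAL4-UAS reporter units and exogenous GR-Gal4 chimera, dosed 24 h. Reporter mRNA by RT-PCR, FAM labeling, HpaI digest and capillary electrophoresis; gain-of-signal fit versus DMSO.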

[2] = target: Oxysterols receptor LXR-alpha (Homo sapiens) (UniProt Q13133); assay: ATG_LXRa_TRANS: Attagene TRANS-FACTORIAL HepG2 Assay for human Liver X Receptor alpha (LXRa) (AID 2282980); conditions: HepG2 Attagene TRANS reporter, LXRa transactivation
Chain of Oxysterols receptor LXR-alpha (Homo sapiens) (Q13133 whole entry, looked up, the tested form may be a part): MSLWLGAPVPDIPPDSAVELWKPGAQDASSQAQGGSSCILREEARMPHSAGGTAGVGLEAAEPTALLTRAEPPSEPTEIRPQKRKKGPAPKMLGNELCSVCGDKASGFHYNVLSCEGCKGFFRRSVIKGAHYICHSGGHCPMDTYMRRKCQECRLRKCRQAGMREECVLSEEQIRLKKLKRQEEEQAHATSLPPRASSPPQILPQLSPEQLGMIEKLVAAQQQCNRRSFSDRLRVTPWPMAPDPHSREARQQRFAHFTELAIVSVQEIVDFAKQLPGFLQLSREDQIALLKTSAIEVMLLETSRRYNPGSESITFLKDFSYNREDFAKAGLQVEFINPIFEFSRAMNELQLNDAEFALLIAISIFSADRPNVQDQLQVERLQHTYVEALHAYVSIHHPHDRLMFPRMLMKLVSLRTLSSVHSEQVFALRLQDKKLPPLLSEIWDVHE
Method in brief: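 Transfect HepG2 with GAL4-UAS multiplex reporter constructs (TRANS format, chimeric receptor-GAL4); treat 24 h; extract RNA, reverse-transcribe, PCR-amplify, FAM-label, HpaI-digest; resolve fragments by capillary electrophoresis. Upward response vs DMSO.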

[3] = target: Oxysterols receptor LXR-beta (Homo sapiens) (UniProt P55055); assay: ATG_LXRb_TRANS: Attagene TRANS-FACTORIAL HepG2 Assay for human Liver X Receptor beta (LXRb) (AID 2282981); conditions: HepG2 Attagene TRANS GAL4-LXRb reporter, mRNA
Chain of Oxysterols receptor LXR-beta (Homo sapiens) (P55055 whole entry, looked up, the tested form may be a part): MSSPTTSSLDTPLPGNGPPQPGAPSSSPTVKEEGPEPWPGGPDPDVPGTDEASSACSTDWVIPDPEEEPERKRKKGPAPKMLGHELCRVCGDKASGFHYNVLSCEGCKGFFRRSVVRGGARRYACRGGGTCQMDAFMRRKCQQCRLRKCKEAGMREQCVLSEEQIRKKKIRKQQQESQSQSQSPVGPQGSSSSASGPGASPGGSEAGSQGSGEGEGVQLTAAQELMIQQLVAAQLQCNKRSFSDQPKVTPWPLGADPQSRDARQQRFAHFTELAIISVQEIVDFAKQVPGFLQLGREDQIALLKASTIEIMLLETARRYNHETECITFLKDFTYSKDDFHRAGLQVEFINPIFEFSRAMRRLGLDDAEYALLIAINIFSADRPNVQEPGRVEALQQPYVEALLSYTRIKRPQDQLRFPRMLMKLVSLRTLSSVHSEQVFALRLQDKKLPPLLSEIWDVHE
Method in brief: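 HepG2 cells transiently transfected with multiple reporter transcription units carrying chimeric NR-Gal4 proteins acting on GAL4-UAS reporters; compound exposure 24 h. Reporter mRNA quantified by RT-PCR, 6-FAM labelling, HpaI digestion and capillary electrophoresis; gain of signal versus DMSO.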

[4] = target: Hepatocyte nuclear factor 4-alpha (Homo sapiens) (UniProt P41235); assay: ATG_HNF4a_TRANS: Attagene TRANS-FACTORIAL HepG2 Assay for human Hepatocyte Nuclear Factor 4 alpha (HNF4a) (AID 2282982); conditions: HepG2 HNF4a transactivation reporter, mRNA readout
Chain of Hepatocyte nuclear factor 4-alpha (Homo sapiens) (P41235 whole entry, looked up, the tested form may be a part): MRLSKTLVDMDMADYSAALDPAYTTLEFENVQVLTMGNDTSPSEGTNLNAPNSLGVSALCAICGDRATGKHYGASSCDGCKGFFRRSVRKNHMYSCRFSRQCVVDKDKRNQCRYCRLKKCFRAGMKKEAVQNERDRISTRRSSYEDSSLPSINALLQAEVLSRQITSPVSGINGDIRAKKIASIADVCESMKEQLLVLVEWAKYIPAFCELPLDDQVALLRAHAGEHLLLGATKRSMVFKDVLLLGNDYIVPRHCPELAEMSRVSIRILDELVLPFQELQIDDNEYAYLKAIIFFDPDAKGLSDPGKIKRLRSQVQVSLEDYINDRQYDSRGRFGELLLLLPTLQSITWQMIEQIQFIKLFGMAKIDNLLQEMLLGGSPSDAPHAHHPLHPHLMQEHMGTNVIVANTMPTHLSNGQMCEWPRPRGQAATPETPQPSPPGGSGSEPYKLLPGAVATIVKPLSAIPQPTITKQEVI
Method in brief: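 HepG2 cells transiently transfected with multiplexed GAL4-UAS reporter units responsive to chimeric NR-GAL4 proteins; compound exposure 24 h. Reporter mRNA quantified by RT-PCR, 6-FAM labelling, HpaI digestion and capillary electrophoresis; gain of signal versus DMSO baseline.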

[5] = ATG_M_06_TRANS: Attagene TRANS-FACTORIAL HepG2 Assay for M06 Transcription Factor (Internal Marker) (AID 2282983); conditions: HepG2 Attagene TRANS M06 internal marker reporter;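 further: reporter transcript level by RT-PCR then capillary electrophoresis fluorescence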
Method in brief: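 Transfect HepG2 with MRTUs → dose compounds 24 h → isolate RNA, oligo(dT) RT → PCR with reporter primers → 6-FAM primer extension → HpaI digest → CE fragment analysis. Positive direction vs DMSO.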

[6] = ATG_M_32_TRANS: Attagene TRANS-FACTORIAL HepG2 Assay for M32 Transcription Factor (Internal Marker) (AID 2282984); conditions: HepG2 Attagene TRANS M32 internal marker reporter
Method in brief: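 HepG2 cells transiently transfected with multiple GAL4-UAS reporter transcription units, dosed for 24 hours; reporter mRNA quantified by RT-PCR, 6-FAM primer extension, HpaI digestion and capillary electrophoresis. Gain-of-signal fitted versus DMSO baseline; internal background-control marker.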

[7] = target: Nuclear receptor subfamily 4 group A member 2 (Homo sapiens) (UniProt P43354); assay: ATG_NURR1_TRANS: Attagene TRANS-FACTORIAL HepG2 Assay for human Nuclear Receptor Related Protein 1 (NURR1) (AID 2282985); conditions: HepG2 Attagene TRANS reporter, mRNA readout
Chain of Nuclear receptor subfamily 4 group A member 2 (Homo sapiens) (P43354 whole entry, looked up, the tested form may be a part): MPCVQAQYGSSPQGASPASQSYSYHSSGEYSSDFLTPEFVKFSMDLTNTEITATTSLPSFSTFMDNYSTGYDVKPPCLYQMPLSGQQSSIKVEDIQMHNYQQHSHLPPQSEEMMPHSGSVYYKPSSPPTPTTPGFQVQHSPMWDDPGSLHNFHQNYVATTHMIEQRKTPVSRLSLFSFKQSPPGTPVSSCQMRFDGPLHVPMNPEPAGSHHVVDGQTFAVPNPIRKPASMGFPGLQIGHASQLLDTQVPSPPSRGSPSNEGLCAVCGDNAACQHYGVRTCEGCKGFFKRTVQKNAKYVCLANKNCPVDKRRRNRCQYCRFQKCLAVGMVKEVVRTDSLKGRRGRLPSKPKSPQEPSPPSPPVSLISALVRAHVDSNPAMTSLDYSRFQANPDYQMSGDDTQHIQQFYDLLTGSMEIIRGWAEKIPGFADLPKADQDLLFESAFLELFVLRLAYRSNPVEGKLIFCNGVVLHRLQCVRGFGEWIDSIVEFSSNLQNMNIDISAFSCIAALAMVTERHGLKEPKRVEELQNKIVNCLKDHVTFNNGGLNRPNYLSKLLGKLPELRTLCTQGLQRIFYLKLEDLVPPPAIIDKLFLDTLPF
Method in brief: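 HepG2 cells transiently transfected with GAL4-UAS reporter units and chimeric NR-Gal4 constructs; chemical exposure 24 h. Reporter mRNA quantified by RT-PCR, fluorescent labelling and capillary electrophoresis; gain of signal fitted relative to DMSO baseline.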

[8] = target: Transcriptional activator Myb (Homo sapiens) (UniProt P10242); assay: ATG_Myb_CIS: Attagene CIS-FACTORIAL HepG2 Assay for human Myeloblastosis (Myb) Proto-Oncogene Transcription Factor (AID 2282986; active means hit-call score of the fitted dose curve at least 0.9, where 1 is the maximum; inactive means score below 0.9); conditions: HepG2 Attagene CIS-FACTORIAL Myb reporter transcription; actives raise or lower the signal
Chain of Transcriptional activator Myb (Homo sapiens) (P10242 whole entry, looked up): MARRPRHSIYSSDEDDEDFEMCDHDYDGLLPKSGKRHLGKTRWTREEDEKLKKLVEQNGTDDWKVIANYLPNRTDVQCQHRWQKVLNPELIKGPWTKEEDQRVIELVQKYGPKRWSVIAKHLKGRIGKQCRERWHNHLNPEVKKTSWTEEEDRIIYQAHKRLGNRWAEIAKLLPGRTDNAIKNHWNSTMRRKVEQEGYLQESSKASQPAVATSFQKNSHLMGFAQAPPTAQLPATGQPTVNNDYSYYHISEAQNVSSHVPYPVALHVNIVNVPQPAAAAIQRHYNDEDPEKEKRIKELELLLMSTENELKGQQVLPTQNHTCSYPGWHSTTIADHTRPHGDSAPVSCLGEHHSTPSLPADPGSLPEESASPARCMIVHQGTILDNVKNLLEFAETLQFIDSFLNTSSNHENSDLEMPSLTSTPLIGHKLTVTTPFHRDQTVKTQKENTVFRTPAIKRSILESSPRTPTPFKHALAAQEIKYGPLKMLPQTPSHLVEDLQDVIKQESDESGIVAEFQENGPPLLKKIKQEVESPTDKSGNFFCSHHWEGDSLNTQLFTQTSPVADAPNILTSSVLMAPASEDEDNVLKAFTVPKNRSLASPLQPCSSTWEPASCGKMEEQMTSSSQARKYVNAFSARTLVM
Method in brief: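 Transiently transfected HepG2 cells carrying a multiplexed cis-promoter reporter set report endogenous Myb activity after 24 h compound exposure. Reporter mRNA is read by RT-PCR with capillary electrophoresis of fluorescent products, fitted bidirectionally against DMSO.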

[9] = target: Estrogen-related receptor gamma (Homo sapiens) (UniProt P62508); assay: ATG_ERRg_TRANS: Attagene TRANS-FACTORIAL HepG2 Assay for human Estrogen-Related Receptor gamma (ERRg) (AID 2282977); conditions: HepG2 Attagene TRANS reporter, ERRg transactivation;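 further: hits increase reporter signal over DMSO so potencies reflect activators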
Chain of Estrogen-related receptor gamma (Homo sapiens) (P62508 whole entry, looked up, the tested form may be a part): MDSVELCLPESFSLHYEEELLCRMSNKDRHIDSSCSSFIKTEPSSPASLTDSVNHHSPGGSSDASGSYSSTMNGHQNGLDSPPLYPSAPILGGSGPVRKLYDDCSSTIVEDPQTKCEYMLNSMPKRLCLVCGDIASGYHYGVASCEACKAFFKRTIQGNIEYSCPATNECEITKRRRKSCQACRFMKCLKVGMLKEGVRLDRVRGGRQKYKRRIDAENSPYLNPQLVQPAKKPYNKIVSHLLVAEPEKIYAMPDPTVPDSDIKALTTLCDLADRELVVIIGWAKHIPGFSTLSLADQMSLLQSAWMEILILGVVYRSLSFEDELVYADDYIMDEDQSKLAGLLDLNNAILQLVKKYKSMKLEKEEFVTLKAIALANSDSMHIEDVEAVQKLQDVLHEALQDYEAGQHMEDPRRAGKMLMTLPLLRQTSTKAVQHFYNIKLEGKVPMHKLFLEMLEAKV
Method in brief: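 Transient HepG2 transfectants, 24 h compound exposure, GAL4-UAS reporter mRNA by RT-PCR/6-FAM labelling/capillary electrophoresis; positive direction vs DMSO.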

[10] = target: Bile acid receptor (Homo sapiens) (UniProt Q96RI1); assay: ATG_FXR_TRANS: Attagene TRANS-FACTORIAL HepG2 Assay for Farnesoid X Receptor (FXR) (AID 2282979); conditions: HepG2 Attagene TRANS FXR-GAL4 reporter transcription;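 further: hits raise reporter mRNA above DMSO so AC50 marks FXR activation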
Chain of Bile acid receptor (Homo sapiens) (Q96RI1 whole entry, looked up, the tested form may be a part): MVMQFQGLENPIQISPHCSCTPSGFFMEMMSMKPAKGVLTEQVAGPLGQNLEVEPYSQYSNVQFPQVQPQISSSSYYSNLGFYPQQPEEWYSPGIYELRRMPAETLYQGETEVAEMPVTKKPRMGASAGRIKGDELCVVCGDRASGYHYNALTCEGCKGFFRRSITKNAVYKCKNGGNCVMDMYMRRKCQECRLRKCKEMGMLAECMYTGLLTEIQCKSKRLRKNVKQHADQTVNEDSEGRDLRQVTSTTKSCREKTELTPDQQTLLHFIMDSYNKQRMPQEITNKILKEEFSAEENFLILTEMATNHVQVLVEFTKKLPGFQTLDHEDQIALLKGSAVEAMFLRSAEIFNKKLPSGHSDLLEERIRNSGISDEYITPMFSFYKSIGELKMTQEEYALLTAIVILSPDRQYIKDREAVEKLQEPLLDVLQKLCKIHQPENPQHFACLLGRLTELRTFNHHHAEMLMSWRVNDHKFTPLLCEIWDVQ
Method in brief: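 Transient transfection of HepG2 with multiplexed GAL4-UAS reporter units; exogenous FXR-GAL4 chimera. Dose 24 h → TriZol RNA → oligo(dT) RT → PCR, 6-FAM primer extension, HpaI cut → CE. Gain vs DMSO.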

Measured: AC50

c1ccc2[nH]c(-c3cscn3)nc2c1
inactive: [1] | [3] | [4] | [5] | [6] | [7] | [8]
active: [2] 27.2 µM

COC(=O)c1cccc(C)c1S(=O)(=O)NC(=O)Nc1nc(OCC(F)(F)F)nc(N(C)C)n1
inactive: [9] | [1] | [2] | [3] | [6] | [7] | [8]

O=C(c1ccc(O)cc1O)c1ccc(O)cc1O
inactive: [1] | [10] | [2] | [3] | [4] | [5] | [6] | [7] | [8]

CC(C)(c1ccc(O)cc1)c1ccc(O)cc1
active: [7] 44 µM
inactive: [9] | [2] | [3] | [4] | [5] | [6] | [7] | [8]

CC1(C)C(C=C(Cl)Cl)C1C(=O)OCc1cccc(Oc2ccccc2)c1 (stereo unspecified)
inactive: [1] | [2] | [3] | [4] | [7] | [8]

CCCCOC(=O)C(C)Oc1ccc(Oc2ccc(C(F)(F)F)cn2)cc1 (stereo unspecified)
inactive: [2] | [3] | [4] | [6] | [7] | [8]

CC(C)(C)[C@@H](O)[C@@H](Cc1ccc(Cl)cc1)n1cncn1
inactive: [2] | [3] | [4] | [5] | [8]

O=C(O)C1(C(=O)Nc2ccc(Cl)cc2Cl)CC1
inactive: [10] | [2] | [3] | [4] | [6] | [8]

COCCO
inactive: [2] | [3] | [4] | [5] | [6] | [8]

CCCCCOC(=O)COc1cc(N2C(=O)C3=C(CCCC3)C2=O)c(F)cc1Cl
inactive: [1] | [2] | [4] | [6] | [7] | [8]

CC(=O)S[C@@H]1CC2=CC(=O)CC[C@]2(C)[C@H]2CC[C@@]3(C)[C@@H](CC[C@@]34CCC(=O)O4)[C@H]12
inactive: [1] | [2] | [3] | [4] | [5] | [6] | [7] | [8]

CCOC(=O)C(C)Oc1ccc(Oc2cnc3cc(Cl)ccc3n2)cc1 (stereo unspecified)
inactive: [1] | [2] | [3] | [7] | [8]

CCOC(=O)[C@H](C)Oc1ccc(Oc2nc3ccc(Cl)cc3o2)cc1
inactive: [1] | [2] | [4] | [8]
active: [3] 50 µM

O=C(Nc1ccc([N+](=O)[O-])cc1Cl)c1cc(Cl)ccc1O
inactive: [2] | [3] | [4] | [8]

COC(=O)c1ccccc1S(=O)(=O)NC(=O)Nc1nc(OC(F)F)cc(OC(F)F)n1
inactive: [1] | [3] | [4] | [6] | [7] | [8]

CCCCC(CC)CN1C(=O)C2C3C=CC(C3)C2C1=O (stereo unspecified)
inactive: [1] | [2] | [3] | [4] | [6] | [7] | [8]

CCCCOCCOCCOCc1cc2c(cc1CCC)OCO2
inactive: [10] | [4] | [5] | [6] | [7] | [8]

C=CCOC(Cn1ccnc1)c1ccc(Cl)cc1Cl (stereo unspecified)
inactive: [1] | [3] | [4] | [5] | [6] | [7] | [8]

COC(=O)c1ccccc1C(=O)O
inactive: [2] | [3] | [5] | [7] | [8]

COC(=O)c1ccc(I)cc1S(=O)(=O)NC(=O)Nc1nc(C)nc(OC)n1
inactive: [3] | [4] | [5] | [8]

CSC(=O)c1cccc2nnsc12
inactive: [1] | [3] | [5] | [6] | [7] | [8]

CCOC(=O)COc1cc(-n2ncc(C(F)(F)F)c(C)c2=O)c(F)cc1Cl
inactive: [2] | [3] | [5] | [8]

CC(=O)[C@H]1CC[C@H]2[C@@H]3CCC4=CC(=O)CC[C@]4(C)[C@H]3CC[C@]12C
inactive: [2] | [3] | [5] | [6] | [7] | [8]
active: [6] 125 µM

S=C([S-])NCCNC(=S)[S-].[Mn+2]
inactive: [1] | [2] | [3] | [4] | [5] | [8]

CCCN(CCC)C(=O)SCC
inactive: [1] | [2] | [3] | [4] | [5] | [6] | [8]

CCNc1nc(N)nc(Cl)n1
inactive: [2] | [3] | [5] | [6] | [8]

C#C[C@]1(O)CC[C@H]2[C@@H]3CCC4=CC(=O)CC[C@@H]4[C@H]3CC[C@@]21CC
inactive: [1] | [2] | [3] | [5] | [6] | [7] | [8]

C#CCOC(=O)[C@@H](C)Oc1ccc(Oc2ncc(Cl)cc2F)cc1
active: [3] 1.16 µM
inactive: [1] | [2] | [5] | [8]

CCCCC(CC)COC(=O)c1ccccc1C(=O)O (stereo unspecified)
inactive: [1] | [2] | [3] | [5] | [6] | [8]

CCC(O)=C1C(=O)CC(C(=O)O)CC1=O (stereo unspecified)
inactive: [1] | [2] | [3] | [5] | [6] | [7] | [8]

COc1c(Cl)ccc(Cl)c1C(=O)O
active: [7] 59.2 µM
inactive: [2] | [3] | [8]

CCCCCCC(C)OC(=O)COc1nc(F)c(Cl)c(N)c1Cl (stereo unspecified)
inactive: [4] | [5] | [7] | [8]

CCCOC(=O)NCCCN(C)C
inactive: [2] | [3] | [7] | [8]
